Results filed as inconclusive are left out. Calls of active or inactive are those of the source. The call rests on the fitted dose curve; in most records, active means well fitted cell-killing curve with a large enough effect; inconclusive means small, poorly fitted or top-dose-only effect, or effect the other way; inactive means no such curve, though single readings can be large or run the other way.
Experiments:
[1] = Quantitative High-Throughput drug screen in 47 multiple myeloma cell lines against the NCATS MIPE library collection: FR4_PLB cell viability assay (AID 1918924; further: nearly all actives have a fitted effect of over 35% in size)
Method in brief: (§1)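 Primary qHTS used for cherry-picking: cells at 500/well, library compounds for 48 h (37C, 5% CO2), luminescent ATP assay.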

[2] = Quantitative High-Throughput drug screen in 47 multiple myeloma cell lines against the NCATS MIPE library collection: Delta47_JCRB cell viability assay (AID 1918925; further: nearly all actives have a fitted effect of over 45% in size)
Method in brief: (§2)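 Luminescent ATP measurement with CellTiter-Glo gives viability, scaled between DMSO-only wells (100%) and media-only wells (0%). Cells, 500 per well, faced library compounds for 48 hours at 37C.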

[3] = Quantitative High-Throughput drug screen in 47 multiple myeloma cell lines against the NCATS MIPE library collection: EJM_DSMZ cell viability assay (AID 1918926; further: nearly all actives have a fitted effect of over 30% in size)
Method in brief: as §2

[4] = Quantitative High-Throughput drug screen in 47 multiple myeloma cell lines against the NCATS MIPE library collection: AMO1_DSMZ cell viability assay (AID 1918927; further: nearly all actives have a fitted effect of over 30% in size)
Method in brief: as §2

[5] = Quantitative High-Throughput drug screen in 47 multiple myeloma cell lines against the NCATS MIPE library collection: ARP1_JJKsccF8 cell viability assay (AID 1918928; further: nearly all actives have a fitted effect of over 40% in size)
Method in brief: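 Myeloma cells at 500 per well in 1536-well format treated with MIPE 4.0 library by pin transfer for 48 h at 37C, 5% CO2. Viability from ATP luminescence (CellTiter-Glo), normalized to DMSO (100%) and media-only (0%) wells.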

[6] = Quantitative High-Throughput drug screen in 47 multiple myeloma cell lines against the NCATS MIPE library collection: Karpas620_DSMZ cell viability assay (AID 1918959); further: nearly all actives have a fitted effect of over 30% in size
Method in brief: as §1

[7] = Quantitative High-Throughput drug screen in 47 multiple myeloma cell lines against the NCATS MIPE library collection: ARD_JJKsccE7 cell viability assay (AID 1918929)
Method in brief: as §2
Potency means the concentration at half of the fitted maximal effect.

CC(C)N1[N]C(=C2C=c3cc(O)ccc3=N2)c2c(N)ncnc21
active: Potency [1] 296 nM | Potency [2] 264 nM | Potency [3] 3720 nM | Potency [4] 662 nM | Potency [5] 83.3 nM | Potency [6] 5900 nM

CCOC(=O)[C@H](CCc1ccccc1)N[C@@H](C)C(=O)N1[C@@H](C(=O)O)C[C@H]2CCC[C@@H]21
active: Potency [1] 18700 nM | Potency [2] 8330 nM | Potency [3] 20900 nM | Potency [4] 7430 nM | Potency [5] 20900 nM | Potency [6] 8330 nM

CCCCCN=C(N)NN=Cc1c[nH]c2ccc(OC)cc12
active: Potency [1] 2350 nM | Potency [2] 13200 nM | Potency [3] 13200 nM | Potency [4] 1320 nM | Potency [7] 2960 nM

CCOC(=O)N1CCN([N+]([O-])=NOc2ccc([N+](=O)[O-])cc2[N+](=O)[O-])CC1
active: Potency [1] 5900 nM | Potency [2] 1480 nM | Potency [3] 2640 nM | Potency [5] 2960 nM | Potency [7] 5900 nM | Potency [6] 5260 nM

N#CC(=Cc1ccc(O)c(O)c1)C(=O)NCc1ccccc1
active: Potency [1] 5260 nM | Potency [2] 1660 nM | Potency [3] 14800 nM
inactive: Potency [4] | Potency [6]

C=CC(=O)Nc1cccc(Nc2nc(NC3CCC(N(C)C)CC3)nc3c2ncn3C(C)C)c1 (configuration not stated)
active: Potency [1] 235 nM | Potency [2] 235 nM | Potency [3] 8.3 nM | Potency [5] 743 nM | Potency [7] 10.5 nM

CCCNC(=O)[C@H]1O[C@H]1C(=O)N[C@H](C(=O)N1CCC[C@@H]1C(=O)OC)C(C)CC (some centres not stated)
active: Potency [1] 8330 nM | Potency [2] 13200 nM | Potency [3] 5900 nM | Potency [4] 4690 nM | Potency [5] 8330 nM | Potency [6] 5900 nM

CCC(C=C[C@@H]1OC(=O)C=C[C@H]1C)=C[C@H](C)CC=CC(C)=C[C@@H](C)C(=O)[C@@H](C)[C@H](O)[C@@H](C)CC(C)=CC(=O)O
active: Potency [1] 31.1 nM | Potency [2] 22 nM | Potency [3] 27.7 nM | Potency [5] 27.7 nM | Potency [6] 12.4 nM

NC(=O)c1ncn([C@@H]2O[C@H](CO)[C@@H](O)[C@@H]2O)c1O
active: Potency [1] 18700 nM | Potency [5] 13200 nM
inactive: Potency [2] | Potency [3] | Potency [4] | Potency [7] | Potency [6]

CCc1cnn2c(NCc3ccc[n+]([O-])c3)cc(N3CCCC[C@@H]3CCO)nc12
active: Potency [1] 18.7 nM | Potency [2] 33.2 nM | Potency [3] 18.7 nM | Potency [5] 26.4 nM | Potency [7] 23.5 nM | Potency [6] 33.2 nM

CC(C=CC1=C(C)CCCC1(C)C)=CC=CC(C)=CC(=O)Nc1ccc(O)cc1
active: Potency [1] 9590 nM | Potency [2] 3820 nM | Potency [3] 8550 nM | Potency [4] 3400 nM | Potency [5] 19100 nM | Potency [7] 8550 nM | Potency [6] 6050 nM

CC(=O)[C@]1(O)Cc2c(O)c3c(c(O)c2[C@@H](O[C@H]2C[C@H](N)[C@@H](O)[C@H](C)O2)C1)C(=O)c1ccccc1C3=O
active: Potency [1] 469 nM | Potency [2] 105 nM | Potency [3] 118 nM | Potency [4] 833 nM | Potency [5] 264 nM | Potency [7] 3320 nM | Potency [6] 2090 nM

CN[C@@H]1C[C@H]2O[C@@](C)([C@H]1OC)n1c3ccccc3c3c4c(c5c6ccccc6n2c5c31)C(=O)N[C@H]4O
active: Potency [1] 2090 nM | Potency [2] 46.9 nM | Potency [3] 526 nM | Potency [5] 833 nM | Potency [7] 148 nM | Potency [6] 590 nM

C[C@]12CCC(=O)C=C1[C@@H]1CC1[C@H]1[C@H]3[C@@H]4C[C@H]4[C@@]4(CCC(=O)O4)[C@@]3(C)CC[C@H]12 (some centres not stated)
inactive: Potency [1] | Potency [2] | Potency [3]
active: Potency [7] 18700 nM

CC(C)(C)[C@H](NC(=O)c1ccc(N)c(Cl)c1)C(=O)N1CCC[C@@H]1C(=O)N[C@H](C#N)CC(=O)O
inactive: viability (% of DMSO control) [1] 107% [at 3.51 µM] | viability (% of DMSO) [2] 119% [at 3.51 µM] | viability, % of control [3] 97.8% [at 3.51 µM] | viability [5] 111% [at 3.51 µM] | viability (% of DMSO) [6] 126% [at 3.51 µM]

C[C@H](NCc1ccc2c(c1)nc(NC(=O)c1ccc(-c3cn[nH]c3)s1)n2CCc1ccccc1)C(C)(C)C
active: Potency [1] 1050 nM | Potency [2] 662 nM | Potency [3] 1050 nM | Potency [4] 662 nM | Potency [5] 1320 nM | Potency [7] 526 nM | Potency [6] 743 nM

CC[C@@]1([C@@H]2O[C@@H]([C@H]3O[C@@](O)(CO)[C@H](C)C[C@H]3C)C[C@H]2C)CC[C@H]([C@]2(C)CC[C@]3(C[C@H](O)[C@@H](C)[C@@H]([C@@H](C)[C@@H](OC)[C@H](C)C(=O)O)O3)O2)O1
active: Potency [1] 812 nM | Potency [2] 457 nM | Potency [3] 2040 nM | Potency [4] 57.5 nM | Potency [7] 911 nM

C[C@@]12C(=O)OC(=O)[C@@]1(C)C1CCC2O1
active: Potency [1] 1480 nM | Potency [2] 935 nM | Potency [3] 2640 nM | Potency [4] 1320 nM | Potency [5] 833 nM | Potency [7] 1660 nM | Potency [6] 2960 nM

CC(=O)N[C@H]1[C@@H]([C@H](O)[C@H](O)CO)OC(C(=O)O)=C[C@@H]1N=C(N)N
inactive: Potency [1] | Potency [2] | Potency [3] | Potency [4] | Potency [5] | Potency [6]

CON=C(C(=O)N[C@@H]1C(=O)N2C(C(=O)O)=C(CSC(=O)c3ccco3)CS[C@H]12)c1csc(N)n1
inactive: Potency [1] | Potency [3] | Potency [4] | Potency [6]

CNC(=O)c1ccc(Nc2cc(Nc3ccccc3S(=O)(=O)C(C)C)c3cc[nH]c3n2)nc1
active: Potency [1] 4690 nM | Potency [3] 6620 nM | Potency [4] 2090 nM | Potency [5] 18700 nM | Potency [7] 1870 nM | Potency [6] 1320 nM

CC[C@H]1OC(=O)[C@H](C)[C@@H](O[C@H]2C[C@@](C)(OC)[C@@H](O)[C@H](C)O2)[C@H](C)[C@@H](O[C@@H]2O[C@@H](C)C[C@H](N(C)C)[C@@H]2O)[C@](C)(O)C[C@@H](C)C(=O)[C@H](C)[C@@H](O)[C@]1(C)O
inactive: Potency [1] | Potency [3] | Potency [4] | Potency [5] | Potency [7] | Potency [6]

— PubChem BioAssay (NCATS)
